Test results as given in PubChem BioAssay (NCI).
The panel holds about 83,000 compounds, 20% with a hit somewhere; the sample as a whole holds those more often.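 Compound tested at a single concentration for 48 hours in 96-well plates; a percent growth value below 10 was scored as active.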 Values without a mark were called inactive. The source made the active and inactive calls.

Legend:
Test in all cases: NCI-60 one-dose screen, 48 h (100 = growth as untreated, 0 = no growth, -100 = all killed)
Details in all cases: 10 µM unless noted
SN12C renal = system: SN12C renal
UO-31 renal = system: UO-31 renal
TK-10 renal = system: TK-10 renal
ACHN renal = system: ACHN renal
CAKI-1 renal = system: CAKI-1 renal
A498 renal = system: A498 renal
CCRF-CEM leukemia = system: CCRF-CEM leukemia
MOLT-4 leukemia = system: MOLT-4 leukemia
SR leukemia = system: SR leukemia
RPMI-8226 leukemia = system: RPMI-8226 leukemia
OVCAR-8 ovarian = system: OVCAR-8 ovarian
OVCAR-5 ovarian = system: OVCAR-5 ovarian
OVCAR-4 ovarian = system: OVCAR-4 ovarian
SK-OV-3 ovarian = system: SK-OV-3 ovarian
IGROV1 ovarian = system: IGROV1 ovarian
OVCAR-3 ovarian = system: OVCAR-3 ovarian
HS 578T breast = system: HS 578T breast
NCI/ADR-RES ovarian = system: NCI/ADR-RES ovarian
T-47D breast = system: T-47D breast
EKVX NSCLC = system: EKVX NSCLC

| Compound | growth (SN12C renal) | growth (UO-31 renal) | growth (TK-10 renal) | growth (ACHN renal) | growth (CAKI-1 renal) | growth (A498 renal) | growth (CCRF-CEM leukemia) | growth (MOLT-4 leukemia) | growth (SR leukemia) | growth (RPMI-8226 leukemia) | growth (OVCAR-8 ovarian) | growth (OVCAR-5 ovarian) | growth (OVCAR-4 ovarian) | growth (SK-OV-3 ovarian) | growth (IGROV1 ovarian) | growth (OVCAR-3 ovarian) | growth (HS 578T breast) | growth (NCI/ADR-RES ovarian) | growth (T-47D breast) | growth (EKVX NSCLC) |
| --- | --- | --- | --- | --- | --- | --- | --- | --- | --- | --- | --- | --- | --- | --- | --- | --- | --- | --- | --- | --- |
| CCN1C(=O)c2ccc3c4c(ccc(c24)C1=O)C(=O)N(CCCNCc1ccccc1OC)C3=O | -91.6% (active) | -42.5% (active) | -28.3% (active) | -67.1% (active) | -11.4% (active) | -80.7% (active) | -42.3% (active) | -51.7% (active) | -42% (active) | -23% (active) | -22.9% (active) | -90.6% (active) | -60.3% (active) | 11.1% | -63% (active) | -20.1% (active) | -31.2% (active) | 4.44% (active) | -50.5% (active) |  |
| COc1cc(/C=C/C(=O)c2ccc(F)cc2)ccc1OCCCCCOc1cc2c(cc1OC)C(=O)N1CCCC1C=N2 (stereo unspecified) | -2.73% (active) |  | -9.06% (active) | -9.07% (active) | -1.54% (active) | -65.5% (active) |  | -28.9% (active) | -32.6% (active) |  | 4.8% (active) | -5.07% (active) | -37.5% (active) | -4.32% (active) | -66.5% (active) | -8.63% (active) | -24.8% (active) | 8.85% (active) | -4.98% (active) | -20.9% (active) |
| O=[N+]([O-])c1cnc(Sc2ccncn2)c([N+](=O)[O-])c1 | 96.9% | 48.8% | -37.8% (active) | -29.6% (active) | 64.9% | 87% | -49.2% (active) | -41.2% (active) | 11.8% | 67.4% | 97.3% | 102% | 97.8% | 97.2% | 117% | 55.1% | 97.8% | 107% | -31.7% (active) |  |
| O=C1Cc2cc(CCn3cncn3)c(Cl)cc2N1 | 55.8% | 66% | 122% |  | 60% | 47.1% |  |  |  |  |  |  | 86.8% | 79.3% | 84.7% | 71.7% | 28.6% | 52.9% | 99.1% | 29.5% |
| COc1ccc(-c2oc3cc(O)c(OC)c(O)c3c(=O)c2OC)cc1O | 37.3% | 35.5% |  | 37.5% | 72.2% |  | -4.31% (active) |  | 7.87% (active) | 12.3% | 25.3% | 57% | 65.6% | 24.5% | 12.2% | -40.1% (active) | -27.4% (active) | -4.16% (active) | 53.1% | 83.8% |
| NC(=O)N/N=C/c1ccc(Br)o1 |  | 86.1% | 101% | 106% | 98.4% | 97.5% | 108% | 97.9% | 97.6% | 109% | 107% | 98.7% | 111% | 101% | 97.8% | 113% | 109% | 105% | 91.4% | 101% |
| Cc1cc(NCCCNc2ccnc3cc(Cl)ccc23)nc(N2CCN(C)CC2)n1 | 77.6% | 58.6% | 133% | 45.7% | 57% | 82.4% | 26.1% | 21.2% | 0.0449% (active) | 38.5% | 77.1% | 86.6% | 59.5% | 106% | 83.1% | 80% | 91.9% | 107% | 81.4% |  |
| N#CCNc1ccccc1N | 104% | 65.1% | 104% |  |  | 104% |  | 85.1% | 116% |  | 93.1% | 109% | 97.2% | 84.5% | 89.3% | 101% | 91.8% | 95.5% | 59.9% | 89.6% |
| O=C(/C=C/c1ccc(O)c(O)c1)N1CCN(c2ccc(Cl)cc2)CC1 | 69.8% | 24.5% | 49% | 48.1% | 50.5% | 72.1% | 32.6% | 27.3% | 26.6% | 42% | 61.6% | 95.3% | 51.4% | 80.7% | 14.9% | 60.3% | 80.2% | 58.7% | 49.2% |  |
| COc1ccc(-c2nnc(COc3ccc(NC(=O)Nc4cc(C(F)(F)F)cc(C(F)(F)F)c4)cc3F)o2)cc1 | 5.21% (active) | -4.7% (active) | 15.3% | 11% | 12.3% | -1.78% (active) | 16.2% | 8.94% (active) | -13.2% (active) | -25.8% (active) | 11.4% | 29% | 19.2% | 18.4% | 44.4% | 2.67% (active) | 16.8% | 10.6% | 20.4% |  |
| Cc1cc2c(cc1C)Nc1sc(NC(=O)CN3CCN(C)CC3)nc1C(=O)N2 | 103% | 94.3% | 99.9% | 111% | 106% | 102% | 98.3% | 87.4% | 79% | 105% | 103% | 105% | 108% | 99.6% | 112% | 112% | 106% | 103% | 94.1% |  |
| O=C(/C(=N/O)S(=O)(=O)c1ccccc1)c1cccs1 | 101% | 96.8% | 89.5% | 112% | 103% | 103% | 98.5% | 104% | 85.9% | 101% | 104% | 118% | 113% | 94% | 109% | 109% | 118% | 97.3% | 93.2% |  |
| C=C(C[C@@](O)(C(=O)Oc1ccccc1)C(=O)C1CCCCC1)c1ccccc1 | 98% | 83.8% | 97.7% |  |  | 106% | 95.4% | 101% | 103% | 92% | 101% | 103% | 97.8% | 105% | 110% | 106% | 106% | 101% | 96.2% | 94.4% |
| COc1ccc(/C=C2\NC(=S)NC2=O)cc1 | 101% | 73.6% | 113% |  |  | 89% | 105% | 110% | 110% |  | 104% | 95.2% | 117% | 83.8% | 96% | 107% |  | 115% | 86.3% | 101% |
| O=[N+]([O-])c1ccc2c(c1)S(=O)c1cc([N+](=O)[O-])ccc1N2 | 101% | 77.7% | 110% |  | 98.8% |  | 98.9% |  | 121% | 103% | 101% | 95.3% | 100% | 103% | 117% | 113% | 99.7% | 102% | 96.6% | 112% |
| CCCCCCCCCCCCCCCCN=C(CC(=O)O)C(=O)O |  | 89.8% | 83.9% | 105% | 104% | 95.6% | 86.1% | 79.4% | 65.6% | 103% | 107% | 116% | 34.8% | 105% | 88.6% | 107% | 96.9% | 105% | 102% | 113% |
| CC(C)COCC(CN(Cc1ccccc1)c1ccccc1)N1CCCC1 (stereo unspecified) |  | 37% | 29.9% |  | 57.1% | 83.3% | 41.7% | 28.8% | 51.8% | 46.4% |  |  | 49.9% | 74.9% | 53.3% | 72.4% | 81.6% | 65.2% | 66.1% | 54% |
